Percent Effect data for eleven compounds are collected here from ChEMBL document CHEMBL3988442, “University of Dundee, Small-Polar-MMV Screening Library” (2021).

Design in all cases: scale not given: direction of the effect not stated beside the values
Experiment [1] deals with Protein translocase subunit SecA (Escherichia coli (strain K12)) (UniProt P10408). The experiment in a line: Assay to Identify E. coli SecA ATPase Inhibitors. In kind it is functional. Particulars: 30 µM.
Experiment [2] addresses T1, Ubiquitin-activating enzyme e1, putative (Leishmania donovani (strain BPK282A1)) (UniProt E9BSI1).
T1 sequence (whole entry): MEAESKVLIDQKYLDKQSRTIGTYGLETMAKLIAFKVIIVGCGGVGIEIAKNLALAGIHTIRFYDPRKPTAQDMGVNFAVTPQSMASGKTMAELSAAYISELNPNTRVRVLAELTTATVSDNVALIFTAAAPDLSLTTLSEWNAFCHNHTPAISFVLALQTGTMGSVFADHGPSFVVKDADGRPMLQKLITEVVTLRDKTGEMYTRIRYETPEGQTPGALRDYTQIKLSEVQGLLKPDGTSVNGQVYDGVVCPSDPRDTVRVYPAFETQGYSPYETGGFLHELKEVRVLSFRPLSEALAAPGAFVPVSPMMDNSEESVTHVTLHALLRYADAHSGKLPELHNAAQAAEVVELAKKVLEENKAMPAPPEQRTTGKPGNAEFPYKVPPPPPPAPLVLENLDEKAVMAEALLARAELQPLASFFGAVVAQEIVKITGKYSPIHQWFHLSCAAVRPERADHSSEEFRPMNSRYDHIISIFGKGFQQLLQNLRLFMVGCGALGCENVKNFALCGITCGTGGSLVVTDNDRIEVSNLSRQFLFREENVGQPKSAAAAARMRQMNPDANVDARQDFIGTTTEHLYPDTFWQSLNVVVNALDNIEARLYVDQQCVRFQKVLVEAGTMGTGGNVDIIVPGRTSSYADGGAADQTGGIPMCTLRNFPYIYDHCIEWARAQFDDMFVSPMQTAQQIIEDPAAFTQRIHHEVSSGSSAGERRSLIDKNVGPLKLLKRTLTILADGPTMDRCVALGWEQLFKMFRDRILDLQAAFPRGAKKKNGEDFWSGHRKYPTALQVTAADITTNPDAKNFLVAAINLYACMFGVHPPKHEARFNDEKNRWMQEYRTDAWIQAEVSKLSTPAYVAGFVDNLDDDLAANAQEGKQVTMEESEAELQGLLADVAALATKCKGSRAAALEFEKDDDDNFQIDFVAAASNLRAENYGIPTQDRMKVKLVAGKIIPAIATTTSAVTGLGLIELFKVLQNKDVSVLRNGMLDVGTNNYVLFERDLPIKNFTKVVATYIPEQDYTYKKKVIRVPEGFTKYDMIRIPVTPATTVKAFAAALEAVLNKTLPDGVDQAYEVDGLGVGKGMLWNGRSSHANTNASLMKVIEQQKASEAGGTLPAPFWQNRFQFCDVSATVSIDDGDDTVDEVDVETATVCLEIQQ
The experiment in a line: Leishmania donovani Ubiquitin Activating Enzyme (LdE1). The format is functional. Particulars: 30 µM.

Experiment [3] has as its target AMP-activated protein kinase, AMPK (Homo sapiens) (UniProt P54646+O43741+P54619+Q9UGJ0+Q9Y478+Q13131+Q9UGI9). Put plainly: AMP-dependent Kinase enzyme assay. An in vitro enzyme assay that detects ADP turnover that is directly proportional to AMPK activity. This uses naive AMPK that is activated during the assay with MK-8722. In kind it is functional. Particulars: 30 µM.

Experiment [4] has as its target Sialic acid-binding Ig-like lectin 9 (Homo sapiens) (UniProt Q9Y336). The experiment in a line: Hs-Siglec9 ALPHAscreen SOP 20170721. The following applies: 10 µM.
The subject of another experiment is Trypanosoma cruzi. Put plainly: Trypanosoma cruzi phosphomannomutase and mannose-1-phosphate guanylyltransferase assay. In kind it is functional. Particulars: 10 µM.
Experiment [5] has as its target T2, Arginase-2, mitochondrial (Homo sapiens) (UniProt P78540).
T2 sequence (whole entry): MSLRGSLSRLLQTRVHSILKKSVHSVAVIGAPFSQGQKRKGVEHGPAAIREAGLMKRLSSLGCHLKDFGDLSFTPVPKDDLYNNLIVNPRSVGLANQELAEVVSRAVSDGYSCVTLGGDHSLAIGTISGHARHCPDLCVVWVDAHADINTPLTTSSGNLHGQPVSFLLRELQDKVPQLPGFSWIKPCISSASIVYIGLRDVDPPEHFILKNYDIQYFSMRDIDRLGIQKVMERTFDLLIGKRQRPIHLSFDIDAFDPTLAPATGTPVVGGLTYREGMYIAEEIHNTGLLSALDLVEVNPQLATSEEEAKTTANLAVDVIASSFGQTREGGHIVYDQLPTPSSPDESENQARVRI
Put plainly: in vitro enzyme assay to detect the production of urea directly proportional to the activity of Arginase II. Note: in the data most compounds retested in dose-response had high values. In kind it is functional. Particulars: 33.3 µM.

Experiment [6] concerns the target T3, Proteasome subunit beta (Trypanosoma cruzi) (UniProt O96673).
T3 sequence (whole entry): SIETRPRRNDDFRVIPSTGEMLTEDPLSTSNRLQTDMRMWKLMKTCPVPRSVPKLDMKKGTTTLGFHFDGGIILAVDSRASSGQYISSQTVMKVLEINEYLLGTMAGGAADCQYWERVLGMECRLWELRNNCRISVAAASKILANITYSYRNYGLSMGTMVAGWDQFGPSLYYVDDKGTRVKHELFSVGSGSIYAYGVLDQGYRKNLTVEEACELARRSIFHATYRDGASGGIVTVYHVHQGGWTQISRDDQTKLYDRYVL
Put plainly: Trypanosoma cruzi proteasome chymotrypsin-like activity (TcProtChymo) assay. Note: in the data most compounds retested in dose-response had high values. The following applies: 9.37 µM. In kind it is functional.

The species named for another experiment is Homo sapiens. The experiment in a line: To identify inhibition of the IFN signalling (Jak-Stat) pathway via expression of an eGFP reporter gene under the control of an IFN-stimulated response element (ISRE) containing MxA promoter. The format is functional. Particulars: 30 µM. On the technique in general: In a reporter assay the amount or activity of a reporter protein is the signal.

The target in experiment [7] is T4, Tyrosyl-tRNA synthetase, putative (Trypanosoma cruzi (strain CL Brener)) (UniProt Q4DSP6).
T4 sequence (whole entry): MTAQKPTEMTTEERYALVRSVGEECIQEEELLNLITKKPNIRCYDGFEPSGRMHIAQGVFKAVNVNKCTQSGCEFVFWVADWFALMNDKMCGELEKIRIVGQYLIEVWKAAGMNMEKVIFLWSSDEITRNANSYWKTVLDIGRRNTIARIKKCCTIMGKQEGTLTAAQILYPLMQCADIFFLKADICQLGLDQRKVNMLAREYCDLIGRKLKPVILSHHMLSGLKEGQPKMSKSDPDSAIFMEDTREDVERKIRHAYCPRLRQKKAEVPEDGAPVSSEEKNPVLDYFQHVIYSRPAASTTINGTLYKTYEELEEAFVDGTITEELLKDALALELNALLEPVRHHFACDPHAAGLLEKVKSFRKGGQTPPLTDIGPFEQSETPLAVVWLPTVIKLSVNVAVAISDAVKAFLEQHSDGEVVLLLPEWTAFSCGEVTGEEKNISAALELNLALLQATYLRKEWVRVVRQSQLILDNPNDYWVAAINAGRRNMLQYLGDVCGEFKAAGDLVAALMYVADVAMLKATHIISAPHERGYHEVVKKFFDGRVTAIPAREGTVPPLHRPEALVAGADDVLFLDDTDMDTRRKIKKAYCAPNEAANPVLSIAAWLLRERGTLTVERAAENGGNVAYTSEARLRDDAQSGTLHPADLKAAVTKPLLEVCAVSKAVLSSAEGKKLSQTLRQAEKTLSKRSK
The experiment in a line: Trypanosoma cruzi tyrosyl tRNA synthetase (TcYRS) _High Tyrosine SOP. Note: in the data most compounds retested in dose-response had high values. The following applies: 30 µM. In kind it is functional.

Experiment [8] deals with T4, Tyrosyl-tRNA synthetase, putative (Trypanosoma cruzi (strain CL Brener)). Put plainly: Trypanosoma cruzi tyrosyl tRNA synthetase (TcYRS) SOP. In kind it is functional. The following applies: 30 µM.
The target in experiment [9] is Chromo domain-containing protein 1 (Saccharomyces cerevisiae (strain ATCC 204508 / S288c) (Baker's yeast)) (UniProt P32657). The experiment in a line: ScCHD-1 Enzyme Inhibition Assay. Note: in the data most compounds retested in dose-response had high values. In kind it is functional. The following applies: 30 µM.

For some of these results: Measured potencies and affinities stand elsewhere.

Chain of Protein translocase subunit SecA (Escherichia coli (strain K12)) (P10408 whole entry): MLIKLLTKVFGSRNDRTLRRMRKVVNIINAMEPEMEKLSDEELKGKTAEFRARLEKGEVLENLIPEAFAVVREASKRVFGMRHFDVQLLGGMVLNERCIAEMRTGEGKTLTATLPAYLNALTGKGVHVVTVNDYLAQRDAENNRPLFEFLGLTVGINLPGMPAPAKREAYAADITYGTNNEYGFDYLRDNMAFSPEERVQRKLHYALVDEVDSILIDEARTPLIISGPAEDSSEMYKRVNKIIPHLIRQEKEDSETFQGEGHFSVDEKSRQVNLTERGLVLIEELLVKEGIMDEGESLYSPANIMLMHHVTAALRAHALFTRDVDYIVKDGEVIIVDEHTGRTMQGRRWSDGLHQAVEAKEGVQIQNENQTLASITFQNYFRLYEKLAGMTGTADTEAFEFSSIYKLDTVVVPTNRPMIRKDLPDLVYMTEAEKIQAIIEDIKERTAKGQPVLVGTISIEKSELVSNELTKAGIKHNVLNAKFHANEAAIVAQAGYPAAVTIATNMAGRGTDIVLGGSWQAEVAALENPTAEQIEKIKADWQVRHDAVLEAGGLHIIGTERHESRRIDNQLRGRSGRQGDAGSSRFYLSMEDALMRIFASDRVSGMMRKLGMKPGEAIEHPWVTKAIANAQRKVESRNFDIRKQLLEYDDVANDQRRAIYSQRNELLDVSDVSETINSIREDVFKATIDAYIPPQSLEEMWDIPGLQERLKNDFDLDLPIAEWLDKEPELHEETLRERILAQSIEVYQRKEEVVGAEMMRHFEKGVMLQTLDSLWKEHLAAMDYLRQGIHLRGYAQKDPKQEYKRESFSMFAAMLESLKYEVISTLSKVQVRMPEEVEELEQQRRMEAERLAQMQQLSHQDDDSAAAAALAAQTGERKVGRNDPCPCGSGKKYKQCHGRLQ
Chain of Chromo domain-containing protein 1 (Saccharomyces cerevisiae (strain ATCC 204508 / S288c) (Baker's yeast)) (P32657 whole entry, the tested form may be a part): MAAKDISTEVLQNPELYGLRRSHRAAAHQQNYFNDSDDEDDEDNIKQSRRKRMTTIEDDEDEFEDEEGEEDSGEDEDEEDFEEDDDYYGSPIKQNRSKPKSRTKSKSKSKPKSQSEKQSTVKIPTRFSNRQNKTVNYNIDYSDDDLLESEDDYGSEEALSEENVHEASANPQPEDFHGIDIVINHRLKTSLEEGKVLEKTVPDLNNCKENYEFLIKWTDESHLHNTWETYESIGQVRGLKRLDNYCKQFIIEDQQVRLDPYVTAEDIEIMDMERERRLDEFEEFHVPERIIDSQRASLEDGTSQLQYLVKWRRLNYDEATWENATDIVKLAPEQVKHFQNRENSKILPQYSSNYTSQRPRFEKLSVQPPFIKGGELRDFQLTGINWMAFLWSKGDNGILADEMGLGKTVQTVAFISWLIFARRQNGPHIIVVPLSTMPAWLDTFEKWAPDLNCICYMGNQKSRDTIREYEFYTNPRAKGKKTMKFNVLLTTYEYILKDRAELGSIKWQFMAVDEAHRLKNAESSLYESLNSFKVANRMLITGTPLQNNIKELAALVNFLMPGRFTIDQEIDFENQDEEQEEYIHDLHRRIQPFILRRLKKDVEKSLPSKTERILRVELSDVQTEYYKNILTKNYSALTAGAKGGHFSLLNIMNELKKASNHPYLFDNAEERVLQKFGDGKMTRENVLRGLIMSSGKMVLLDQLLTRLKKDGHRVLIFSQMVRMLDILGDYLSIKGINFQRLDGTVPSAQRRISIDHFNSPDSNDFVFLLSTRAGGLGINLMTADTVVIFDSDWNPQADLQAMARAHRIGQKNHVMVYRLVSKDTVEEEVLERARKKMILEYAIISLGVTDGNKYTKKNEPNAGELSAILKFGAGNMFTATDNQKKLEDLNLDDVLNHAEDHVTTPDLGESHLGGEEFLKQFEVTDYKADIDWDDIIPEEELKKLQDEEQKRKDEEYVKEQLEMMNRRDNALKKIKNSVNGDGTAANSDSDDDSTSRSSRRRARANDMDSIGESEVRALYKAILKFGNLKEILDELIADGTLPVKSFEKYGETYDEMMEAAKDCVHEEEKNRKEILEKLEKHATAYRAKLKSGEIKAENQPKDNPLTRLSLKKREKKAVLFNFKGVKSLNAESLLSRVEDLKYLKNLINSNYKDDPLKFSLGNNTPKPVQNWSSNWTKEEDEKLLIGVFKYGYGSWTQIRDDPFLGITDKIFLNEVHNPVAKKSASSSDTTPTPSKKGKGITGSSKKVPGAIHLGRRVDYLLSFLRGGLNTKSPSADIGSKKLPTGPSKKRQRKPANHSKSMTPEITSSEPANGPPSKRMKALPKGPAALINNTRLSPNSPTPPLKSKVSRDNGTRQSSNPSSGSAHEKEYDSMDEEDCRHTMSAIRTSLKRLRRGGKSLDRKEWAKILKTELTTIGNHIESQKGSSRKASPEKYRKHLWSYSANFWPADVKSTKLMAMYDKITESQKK
Chain of Sialic acid-binding Ig-like lectin 9 (Homo sapiens) (Q9Y336 whole entry): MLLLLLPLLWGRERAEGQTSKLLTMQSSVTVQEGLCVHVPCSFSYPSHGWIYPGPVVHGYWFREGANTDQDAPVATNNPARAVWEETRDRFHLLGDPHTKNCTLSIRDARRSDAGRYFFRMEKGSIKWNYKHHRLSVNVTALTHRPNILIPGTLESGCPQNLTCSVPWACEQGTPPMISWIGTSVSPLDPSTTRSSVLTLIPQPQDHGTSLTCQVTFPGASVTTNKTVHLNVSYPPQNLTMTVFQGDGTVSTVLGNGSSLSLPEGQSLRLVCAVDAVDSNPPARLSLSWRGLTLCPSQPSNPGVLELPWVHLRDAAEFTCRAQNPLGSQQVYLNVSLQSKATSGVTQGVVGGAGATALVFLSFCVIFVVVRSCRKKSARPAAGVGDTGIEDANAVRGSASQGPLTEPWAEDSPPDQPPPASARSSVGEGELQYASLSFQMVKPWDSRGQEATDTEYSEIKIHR

For the compound `CN1CCCC1CNC(=O)CCCOc1ccc(F)cc1` (stereo unspecified), the Percent Effect in experiment [1] was -1.24%; in experiment [2], 0%; in experiment [3], 7.48%; in [4] it was 11.7%; with Trypanosoma cruzi it was 4.7%; in [5] it was -3.83%. For the same compound, the Percent Effect in experiment [6] is 0.835%; in the experiment listed under Homo sapiens, -4.13%; in experiment [7], 4.41%; in experiment [8], 7.32%; in [9] it was -3.92%.

As for `COCCOc1ccc(NC(=O)C2CC(=O)N(C)C2)cn1` (stereo unspecified), the Percent Effect in experiment [1] is 0.0993%; in [2] it was 12.7%; in experiment [3], -16.4%; in [4], -3.76%; in the experiment on Trypanosoma cruzi, -5.95%; in experiment [5], 6.46%. The Percent Effect in experiment [6] was 1.06%; in the experiment filed under Homo sapiens, 23.3%; in experiment [7], 1.48%; in experiment [8], 11.4%; in experiment [9], -5.38%.

On to `C=C(C)CN(Cc1cccc(O)c1)C1CCC(O)CC1` (stereo unspecified), for which the Percent Effect was -4.6% in [1]; 5.41% in experiment [2]; -0.588% in experiment [3]; 6.05% in [4]; -2.64% in the experiment with Trypanosoma cruzi; -0.248% in [5]. Also, the Percent Effect in experiment [6] is 6.44%; in the experiment listed under Homo sapiens it was -11.6%; in [7], 2.15%; in experiment [8], 6.17%; in [9], -4.17%.

With `CC(NC(=O)NCC1(N2CCCCC2)CCCCC1)c1nncn1C` (stereo unspecified), the Percent Effect in experiment [1] was -6.18%; in [2], 18.4%; in experiment [3], -2.65%; in experiment [4], 0.417%; in the experiment with Trypanosoma cruzi, 1.03%; in experiment [5] it was 0%. Further, the Percent Effect in experiment [6] is -0.931%; in the experiment listed under Homo sapiens, 5.56%; in experiment [7] it was 9.36%; in [8], 18.5%; in [9] it was -6%.

Take `CCc1noc(C)c1C(=O)N1CCCC1Cn1nc(C)cc1C` (stereo unspecified): the Percent Effect in experiment [1] was -3.14%; in experiment [2], 5.26%; in [3], -1.52%; in experiment [4], -4.06%; with Trypanosoma cruzi, 2.71%; in [5], 1.8%. Also, the Percent Effect in experiment [6] was -3.47%; in the experiment listed under Homo sapiens, -20.2%; in [7], 4.43%; in experiment [8] it was 13.6%; in experiment [9], -6.42%.

On to `Cc1cn2c(n1)CCC(NC(=O)CCC(F)(F)F)C2` (stereo unspecified), for which the Percent Effect in [1] is -7.86%; in experiment [2], -7.89%; in [3] it was -7.17%; in experiment [4], 16.2%; in the experiment on Trypanosoma cruzi, 5.51%; in experiment [5], 0.36%. Also, the Percent Effect in [6] was 3.64%; in the experiment filed under Homo sapiens it was -6.31%; in experiment [7], 3.45%; in experiment [8] it was 16.1%; in [9], -6.39%.

In the case of `Cc1noc(C)c1CN1CC[C@H]2OCC[C@@H](C(=O)N3CCCO3)[C@@H]2C1`, the Percent Effect in experiment [1] was -8.03%; in experiment [2], 16%; in experiment [3], -5.74%; in [4] it was -1.2%; in the experiment on Trypanosoma cruzi, 5.02%; in experiment [5], -43.5%. Also, the Percent Effect was 14.7% in [6]; -8.37% in the experiment listed under Homo sapiens; -1.04% in [7]; 2.5% in [8]; -6.96% in [9].

Regarding `Cc1nc(CCNC(=O)NC2CCN(c3ncccn3)CC2)cs1`, the Percent Effect in experiment [1] is -1.83%; in experiment [2] it was 11%; in experiment [3], -4.69%; in experiment [4], 4.09%; in the experiment with Trypanosoma cruzi, 1.19%; in [5] it was -1.6%. Moreover, the Percent Effect in experiment [6] is 16%; in the experiment listed under Homo sapiens, 22.2%; in experiment [7] it was 11.5%; in [8] it was 21%; in experiment [9] it was 0.13%.

For the compound `Cc1ccc(OCCC(=O)NC2CCc3nc(C)cn3C2)cc1` (stereo unspecified), the Percent Effect in experiment [1] is -3.65%; in experiment [2], 5.26%; in experiment [3] it was 5.43%; in [4] it was 5.54%; in the experiment on Trypanosoma cruzi it was 0.0974%; in [5], -4.73%. In addition, the Percent Effect was 14.7% in experiment [6]; 15.1% in the experiment filed under Homo sapiens; 3.19% in experiment [7]; 10.4% in [8]; -1.61% in experiment [9].

With `COc1cc(CCC(C)O)c(OC)c2c1OCO2` (stereo unspecified), the Percent Effect in experiment [1] is -5.08%; in experiment [2], -1.33%; in experiment [3] it was -4.24%; in experiment [4], -3.72%; in the experiment on Trypanosoma cruzi it was -4.13%; in [5] it was -6.51%. Also, the Percent Effect in [6] is 11.5%; in the experiment filed under Homo sapiens it was -0.862%; in [7] it was -1.06%; in [8], 0%; in experiment [9], -6.82%.

With `O=C(O)C1(Cc2cc(-c3cccc(F)c3)no2)CCOCC1`, the Percent Effect in experiment [1] was -3.27%; in [2], 6.76%; in [3], 11.7%; in [4], 6.38%; in the experiment on Trypanosoma cruzi, -3.75%; in experiment [5] it was -3.02%. Besides, the Percent Effect in experiment [6] is 7.8%; in the experiment listed under Homo sapiens, -7.88%; in experiment [7], 2.15%; in [8] it was 3.9%; in [9] it was -5.82%.
